Marburg entry inh: qHTS for inhibitors of binding or entry into cells for Marburg Virus; Marburg virus pseudotyped entry inhibition, cell reporter; Potency, µM (titrated, usually from 37.8 µM), without a hit: top-dose activity change, negative = inhibition, actives largely listed as inhibitors; 300,000 compounds, 1.8% hits; calls by dose curve; tested in HEK293 cells; note: potency is the fitted concentration of half-maximal effect
LASV entry inh: qHTS for Inhibitors of binding or entry into cells for Lassa Virus; AID 540256, 2011; 300,000 compounds, 1.2% hits; Potency, µM (series often up to 37.9 µM), for inactives: top-dose activity change, negative = inhibition, most hits filed as inhibitors; Lassa virus pseudotype entry inhibition, cell reporter; calls by dose curve; tested in HEK293 cells; note: potency is the fitted concentration of half-maximal effect; nearly all actives have a fitted effect of over 50% in size
VACV Venus inh: qHTS for Stage-Specific Inhibitors of Vaccinia Orthopoxvirus: Venus Reporter Primary qHTS; Potency, µM (doses to about 36.5 µM), inactives show at the top dose activity change, negative = inhibition, actives largely listed as inhibitors; 330,000 compounds, 0.46% hits; Vaccinia virus Venus reporter expression, fluorescence; calls by dose curve; tested in A549 cells; note: potency is the fitted concentration of half-maximal effect; nearly all actives have a fitted effect of over 30% in size
FMDV antiviral: High Throughput Screening for Foot and Mouth Disease Virus Antivirals; FMDV antiviral cell-based qHTS; Potency, µM (highest dose often 57.9 µM), for inactives: top-dose activity change, negative = inhibition, usual class: inhibitors; 410,000 compounds, 1.2% hits; AID 1159524, 2015; calls by dose curve; tested in HEK293T cells; note: read-out not given here; potency is the fitted concentration of half-maximal effect; nearly all actives have a fitted effect of over 45% in size
HCMV antiviral: qHTS Assay for inhibitors of the human cytomegalovirus (HCMV). HFF cells, HCMV-luciferase reporter, 72 h; hits give low values. activity change, negative = inhibition, % at 57.5 µM. 410,000 compounds, 4.5% hits. AID 1259415, 2018; in the data active = activity change below about -60%; inconclusive = no clear call, values can overlap the other calls; inactive = above about -39%
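Human foreskin fibroblasts infected with luciferase-reporter HCMV at MOI 1 PFU/cell, compounds at two doses. Luciferase measured 72 h post infection; normalized to buffer-only basal and Salinomycin (10uM) controls.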
Vaccinia mCherry: qHTS for Stage-Specific Inhibitors of Vaccinia Orthopoxvirus: mCherry Reporter Primary qHTS; 310,000 compounds, 0.63% hits; Potency, µM (highest dose often 36.5 µM), for the others: top-dose activity change, negative = inhibition, most hits filed as inhibitors; Vaccinia virus mCherry reporter infection, fluorescence; calls by dose curve; tested in A549 cells; note: potency is the fitted concentration of half-maximal effect; nearly all actives have a fitted effect of over 35% in size
* marks the source's active call; other numbers are inactive results; i = inactive; ? = inconclusive; · = no result shown; ! = not confirmed by another sample; [ ] = remark or other dose. An excerpt weighted towards active compounds, which were near 6.5% of everything screened. % is set by controls: 0 for no effect and ±100 for the full control effect.

SMILES	Marburg entry inh	LASV entry inh	VACV Venus inh	FMDV antiviral	HCMV antiviral	Vaccinia mCherry
C=CCOC(=O)C(C(C)=O)[C@@H](NC(=O)OC)c1cccc(F)c1 (stereo not given in full)	12.5%[14.2 µM]	·	·	·	·	·
CS(=O)(=O)N1CCc2cc(-c3csc(NC(=O)Cc4ccccc4)n3)ccc21	7.3µM*	?	?	·	-97.7*	?
CN(C)CCNc1cc(-c2ccncc2)nc2ccccc12	6.31µM*	-12.3%[46.1 µM]	-22.2%	5.6%	34.4	i
C#CC1(O)C(OC)=CC2C(=O)C1C(c1ccccc1)C2C (stereo not given)	-3.5%[14.2 µM]	?	·	·	·	·
Cc1ccc[n+](-c2nc([O-])sc2C=O)c1	-11.0%[46.1 µM]	-2.6%	4.4%	-4.9%	-21.8	10.1%
Cc1ccccc1NC1=NCC(c2ccc([N+](=O)[O-])cc2)S1 (stereo not given)	?	5.3%	12.6µM*	-23.6%	?	11.2µM*
Cc1nn(-c2ccccc2)cc1/C=N/NC(N)=S	-8.1%	9.1%	?	48.7%	6.8	11.2µM*
CC1(C(=O)Nc2ccccc2)Cc2c(-c3ccc4c(c3)OCO4)ccnc2O1 (stereo not given)	·	·	-16.1%	10.0%	-23.3	9.8%
CCC[C@H](N[C@@H](CCC)[C@H](O)c1ccccc1)[C@H](O)c1ccccc1	8.91µM*	-27.8%[46.1 µM]	0.0%	-7.5%	?	-20.1%
O=c1[nH]c2ccccc2n1C1CCN(C(c2cccc3ccccc23)c2nnnn2Cc2ccccc2)CC1 (stereo not given)	·	·	-25.7%	-28.8%	-74.6*	-5.7%
Cc1ccc(-n2c([O-])nc(-[n+]3ccccc3)c2C=O)cc1	-0.4%	19.4%	-5.2%	·	-72.1*	i
Cc1ccc(OCC(=O)NC(=S)Nc2cccc(NC(=O)c3ccc(Cl)cc3Cl)c2)cc1	4.6%	9.0%	-9.6%	0.2%	-72.6*	-25.8%
O=c1c(Cl)c(N2CCN(c3ccc(F)cc3)CC2)cnn1C12CC3CC(CC(C3)C1)C2	?	-44.8%	-11.3%	?	-62.6*	?
COCCNC(=S)NN=C1CCC(c2ccccc2)CC1 (stereo not given)	-2.0%[46.1 µM]	-27.6%[46.1 µM]	-8.0%	-4.1%	?	?
CCCCC(c1nnnn1CS(=O)(=O)c1ccc(C)cc1)N1CCN(c2ccccc2)CC1 (stereo not given)	14.1µM*	?	-18.6%	-13.9%	-32.1	-22.1%
Cc1cc(-c2ccc(S(=O)(=O)Nc3ccccc3C)cc2)on1	·	-11.8%[46.1 µM]	?	-10.7%	5.4	?
O=C(CCCn1c(=O)c2cccn2c2ccccc21)Nc1cccc(Cl)c1	·	?	-8.7%	-16.6%	-69.9*	-13.2%
COC(=O)c1cc(NC(=O)CN(c2ccccc2OC)S(=O)(=O)c2ccccc2)ccc1Cl	?	?	?	?	-28.2	-20.0%[1.46 µM]
Cc1ccc2nc(-c3ccccn3)c(Nc3ccc(F)cc3)n2c1	?	?	?	?	-93.8*	?
COc1cccc(CNc2ncnc3sc(C(=O)N4CCOCC4)c(C)c23)c1OC	·	·	-5.6%	-14.2%	·	-20.0%
O=c1cc(CN2CCCCCC2)nc2sccn12	2.0%[46.1 µM]	0.3%	-4.5%	-8.2%	7.2	i
c1ccc2c(CN3CCOCC3)c[nH]c2c1	·	·	·	-8.0%	19.1	·
COCCn1c(N)c(C(=O)NCc2cccs2)c2nc3ccccc3nc21	?	-0.5%	·	4.0%	?	·
COc1ccc(-n2c(=O)c(CCc3ccccc3)nc3cnc(N4CCNCC4)nc32)cc1	·	·	·	-7.5%	·	·
CC1CCN(c2nc(CN3CCCCC3)nc3scc(-c4ccccc4)c23)CC1	?	?	-15.3%	31.6µM*	?	-24.1%
SMILES	Marburg entry inh	LASV entry inh	VACV Venus inh	FMDV antiviral	HCMV antiviral	Vaccinia mCherry
CCOC(=O)C1CCN(C(=O)c2ccccc2)c2scc(-c3ccccc3)c2C1=O (stereo not given)	·	·	-22.2%	31.6µM*	?	-3.3%
CCOc1cc(/C=N/NC(=O)c2ccccc2-n2cccc2)ccc1O	·	·	·	-16.2%	-12.9	·
CCOc1cc(/C=N/NC(=O)c2ccccc2OCc2ccc(F)cc2)ccc1O	·	·	·	?	-82.1*	·
CN(C)c1ccc(/C=N/Nc2nc3ccccc3o2)cc1	?	5.62µM*	-29.3%	?	-16.0	?
COc1cc(/C=N/Nc2nc3c(c(=O)n(C)c(=O)n3C)n2Cc2ccccc2)ccc1OC(=O)c1ccco1	?	?	-11.7%	14.1µM*	38.9	i
O=C1CCCC=C1[C@@H](O)CCOC(c1ccccc1)(c1ccccc1)c1ccccc1	28.7%[14.2 µM]	·	·	·	·	·
O=C(N/N=C/c1ccc(O)cc1)Nc1cccc2nsnc12	?	?	?	-2.2%	-26.7	10µM*
COC(=O)c1cc(NC(=O)Nc2cccc(Cl)c2)ccc1Cl	?	?	?	·	-99.0*	?
CCN1CCN(CCNC(=O)CCCn2nc(C)c3c(C)n(-c4ccc(C)cc4)nc3c2=O)CC1	?	21.0%[46.1 µM]	?	-1.5%	-66.6*	?
CC(C)CCNC(=O)c1c(N)n(Cc2ccc3c(c2)OCO3)c2nc3ccccc3nc12	?	-20.6%	·	-14.0%	-34.5	·
CCOC(=O)Nc1cc(=O)c([N+](=O)[O-])c(N)[nH]1	·	·	·	·	9.5	·
O=[N+]([O-])c1cccc2c([As](=O)(O)O)cccc12	-6.1%[46.1 µM]	8.6%[46.1 µM]	-14.3%	-5.1%	-73.5*	i
Cc1cc(C)n(CC(=O)Nc2ccc(F)c(F)c2)c(=O)c1C#N	·	12.4%[46.1 µM]	-8.5%	-6.4%	12.8	6.9%
Cc1cccc(N2C(=O)NC(=O)/C(=C\c3cccn3-c3ccc(Cl)cc3)C2=O)c1	?	?	?	10µM*	-101.6*	·
COc1cccc(CN(C(=O)c2oc3cc(C)ccc3c2C)C2CCS(=O)(=O)C2)c1 (stereo not given)	?	-24.2%[46.1 µM]	-0.8%[7.34 µM]	-15.9%	12.2	-16.0%[7.34 µM]
CCOc1cc(CN2CCN(c3cccc(C(F)(F)F)c3)CC2)ccc1O	16.4µM*	-5.5%	·	-6.4%	-20.9	·
COC(=S)Nc1cccc(C(F)(F)F)c1	3.2%[46.1 µM]	-0.8%	-0.1%	-11.1%	30.7	i
O=C([C@@H]1C[C@@H](Sc2nc3ccccc3[nH]2)CN1CC1CCCCC1)N1CCOCC1	·	·	-7.3%	12.3%	·	-6.6%
Cc1ccc2c(c1)c(N=NC(N)=S)c(O)n2Cc1ccccc1	?	-13.6%	1µM*	-6.4%	-4.8	0.891µM*
Cc1cccc2c(C(O)c3c[nH]c4c(C)cccc34)c[nH]c12	·	·	-11.3%	·	·	-10.8%
c1ccc(CNc2nc(-c3cccnc3)nc3ccccc23)cc1	·	·	·	?	-36.9	·
Cc1ccn2c(Nc3ccccc3)c(-c3ccccn3)nc2c1	?	5.8µM*	-14.0%	-26.3%	0.0	2.24µM*
CCOC(=O)[C@]12Cc3ccccc3[C@H]1N(CCC(=O)OC)C(=O)c1cc(OC)ccc12	·	·	-12.2%	28.2µM*	-99.4*	-7.5%
COc1ccc(CN2CCOc3ccc(CN4CCC(O)(c5cccnc5)CC4)cc3C2)cc1OC	·	·	-17.9%	-28.0%	·	-18.8%

High-throughput results from PubChem BioAssay.
